Laboratory results as given in PubChem BioAssay (NCI).
Compounds without any hit were thinned out: in the full panel of roughly 83,000, 20% have a hit.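 In brief: 96-well plates, 48 h treatment, single concentration, percent growth endpoint.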 The source made the active and inactive calls. The calls were made as follows: active = growth percent below 10; inactive = the rest.

Assays:
Assay in all cases: NCI-60 one-dose screen, 48 h (100 = growth as untreated, 0 = no growth, -100 = all killed)
Conditions in all cases: 10 µM unless noted
[1] = system: SN12C renal
[2] = system: UO-31 renal
[3] = system: TK-10 renal
[4] = system: ACHN renal
[5] = system: CAKI-1 renal
[6] = system: A498 renal
[7] = system: MOLT-4 leukemia
[8] = system: CCRF-CEM leukemia
[9] = system: EKVX NSCLC

Measured: growth

Nc1c(C(=O)Nc2cccc(Cl)c2)sc2ncc(Cl)cc12
inactive: [1] 79.3% | [2] 80.5% | [3] 118% | [4] 23.9% | [5] 82.6% | [6] 103% | [7] 75.8%

COc1ccc2c3c(c4ccccc4cc13)C(=O)N(CCN(C)CCN)C2=O
active: [1] -63.3% | [2] -83.7% | [3] -73.8% | [4] -71.6% | [5] 3.18% | [6] -48.8% | [8] -65.1% | [7] -32.5%

Cc1oc(-c2ccccc2Cl)cc1C(=O)Nc1ccc(S(N)(=O)=O)cc1
inactive: [9] 91.9% | [1] 98.2% | [2] 88.7% | [3] 126% | [4] 106% | [5] 93.9% | [8] 96.2% | [7] 96.3%

O=C(N/N=C\c1c(O)ccc2ccccc12)C1CC1
inactive: [9] 32.1% | [3] 78.1% | [4] 23.6% | [6] 102% | [8] 11.9%
active: [2] 8.64% | [5] 2.09% | [7] 9.27%

Cc1nnc2nc(N)[nH]n2c1=O
inactive: [1] 118% | [2] 84.7% | [3] 89.8% | [4] 109% | [5] 111% | [6] 118% | [8] 109% | [7] 74.7%

Cc1ccc(Nc2c(C(N)=O)cnc3ccc(S(=O)(=O)Nc4cc(C)on4)cc23)cc1
inactive: [1] 97.9% | [2] 78.2% | [4] 89.2% | [8] 100% | [7] 101%

C/C(=N\Nc1cc(C)c2cc(C)ccc2n1)c1ccccn1
active: [2] -91% | [3] -22.2% | [4] -100% | [5] -16.3% | [8] -22% | [7] -17.2%
inactive: [1] 14.8% | [6] 20.9%

C/C(=N\Nc1ccc2ccccc2n1)c1ccccn1
inactive: [1] 17.5% | [3] 15.2% | [6] 11.1%
active: [2] -39.2% | [4] -3.16% | [5] -10.9% | [8] -5.75% | [7] 1.13%

COC(=O)c1cc(=O)nc(N/N=C/c2ccc(C)cc2)s1
inactive: [1] 110% | [2] 86.4% | [3] 104% | [4] 107% | [5] 102% | [6] 104% | [8] 93% | [7] 92.6%

Cc1cc(N2CCCCC2)nc(N(CCNc2ccnc3cc(Cl)ccc23)Cc2ccco2)n1
active: [7] 0.376%
inactive: [9] 64.8% | [1] 24% | [2] 40.6% | [4] 27.8% | [6] 61.3% | [8] 10.2%

O=C(N/N=C\c1ccccc1O)C1CC1
inactive: [9] 109% | [1] 93.6% | [2] 71% | [3] 118% | [4] 108% | [5] 115% | [8] 83.7% | [7] 101%

C/C(=N\Nc1cc(C)c2ccccc2n1)c1ccccn1
active: [2] -86% | [3] -12.9% | [4] -47.1% | [5] -15.1% | [8] -20.2% | [7] -18.7%
inactive: [1] 18.2% | [6] 19.2%

COC(=O)C(N)CSC(c1ccccc1)(c1ccccc1)c1ccccc1 (stereo not drawn)
inactive: [1] 39.9% | [2] 52.6% | [3] 49.5% | [4] 57% | [6] 34.1% | [8] 13.7%
active: [7] 8.4%

Nc1c(Cl)cc(N=Nc2ccccc2)cc1Cl
inactive: [9] 69% | [1] 95.4% | [2] 62.2% | [4] 97.4% | [5] 89.9% | [6] 73.6% | [7] 90.3%

O=C1c2ccccc2C(=Cc2ccccc2)c2ccccc21
active: [3] -7.83% | [6] -17.4%
inactive: [9] 11.3% | [1] 22.3% | [2] 28% | [4] 28.1% | [8] 11.7% | [7] 17.3%

COc1ccc(-c2cc(=O)oc3ccc(Cl)cc23)cc1F
active: [6] 2.69% | [7] 7.8%
inactive: [9] 38.3% | [2] 48.4% | [3] 62.9% | [4] 34.8% | [5] 27% | [8] 11.8%

O=C(c1ccccc1)C(CN1CCOCC1)c1ccccc1 (stereo not drawn)
inactive: [1] 28.1% | [2] 11.2% | [6] 93% | [7] 19.2%
active: [3] 9.68% | [4] 6.83% | [8] 4.53%

Cc1nn2c(-c3nc4cc(Cl)c(Cl)cc4[nH]3)c(-c3ccc(F)cc3)nc2s1
active: [2] -67.1% | [3] -33.1% | [4] 9.13%
inactive: [1] 34% | [5] 13% | [6] 29.8% | [8] 66.5% | [7] 76.3%

Cc1nn(-c2ccc(Br)cc2)c2nc3[nH]c(=O)[nH]c(=O)c3nc12
inactive: [1] 109% | [2] 94.2% | [3] 144% | [4] 106% | [5] 92.2% | [6] 84.3% | [8] 118% | [7] 116%

Cc1cc(Cl)c2c(N(C)C)cccc2n1
inactive: [1] 102% | [2] 91.1% | [3] 125% | [4] 112% | [5] 99.9% | [6] 92.1% | [8] 89.8% | [7] 97.6%

COc1ccc(OC)c(-c2c(C#N)c(-c3ccco3)nc3c2c(-c2ccccc2)nn3-c2ccccc2)c1
inactive: [9] 87.1% | [1] 94.6% | [2] 84.1% | [3] 98% | [5] 82.3% | [6] 98.5% | [8] 94.1% | [7] 96.3%

Cn1cc(-c2csc(-c3cn(CCN)c4ccc(F)cc34)n2)c2cccnc21
inactive: [9] 55.9% | [1] 76% | [2] 58.3% | [3] 121% | [6] 82.4% | [8] 34.3% | [7] 12.1%

CCOc1ccc(NC(=O)c2ccoc2COc2ccccc2)cc1
inactive: [9] 96.1% | [2] 79.8% | [3] 101% | [4] 106% | [5] 95.7% | [6] 108% | [8] 95% | [7] 97%

COC(=O)[C@]12CC[C@@H](C(=O)/C=C/c3cccnc3)[C@@H]1[C@H]1CC[C@@H]3[C@@]4(C)C/C(=C/c5cccnc5)C(=O)C(C)(C)[C@@H]4CC[C@@]3(C)[C@]1(C)CC2
active: [9] -76.3% | [1] -77.8% | [2] -100% | [3] -60.5% | [5] -78.7% | [6] -91.2% | [8] 0.953% | [7] -31.3%

COc1ccc(NC(=O)c2ccc3c(c2)nc(-c2cc4ccccc4[nH]c2=O)n3-c2cc(C(C)(C)C)[nH]n2)cc1
inactive: [1] 93.2% | [2] 86.3% | [3] 107% | [4] 97.1% | [5] 97.2% | [6] 85.8% | [7] 63.1%

C/C(=C(/c1ccccc1)c1ccc(N2C(=O)c3cccc4c(NCc5ccccc5)ccc(c34)C2=O)cc1)c1ccccc1
inactive: [9] 75.3% | [1] 92% | [2] 68.8% | [4] 94.8% | [5] 84.5% | [6] 107% | [8] 89.1% | [7] 88.9%

COc1ccc(-c2cc(/C=C/C(=O)c3ccc(OC)c(OC)c3)[nH]n2)cc1
inactive: [1] 17.6% | [2] 36.4% | [3] 31.4% | [4] 29.8% | [5] 62.8%
active: [6] -4.05%

O=C(NC(Cc1cn(Cc2ccccc2)cn1)C(=O)O)OCC1c2ccccc2-c2ccccc21 (stereo not drawn)
inactive: [1] 108% | [2] 85.1% | [3] 105% | [4] 104% | [5] 103% | [6] 102% | [8] 111% | [7] 83.6%

NCCn1cc(-c2nc(-c3c[nH]c4ncccc34)cs2)c2cc(F)ccc21
inactive: [9] 48.6% | [1] 79% | [2] 53.3% | [3] 142% | [4] 76.4% | [6] 91.4% | [8] 49% | [7] 57%

O=C1c2ccccc2NC(c2cn(-c3ccccc3)nc2-c2cccnc2)N1Cc1ccccc1 (stereo not drawn)
inactive: [9] 81.3% | [1] 87.3% | [2] 65.4% | [3] 105% | [4] 102% | [6] 92% | [8] 91.5% | [7] 67.9%
